Test results reported in PubChem BioAssay AID977607 (Broad Institute, 2014).
Among all 1,500 compounds or so, about 460 (31%) were called active. Another 1% or so got no clear call; they are omitted.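 How the source made its calls: active means curve reaches 40% activation over neutral controls at an AC40 no higher than the top valid tested concentration; inconclusive means no clear call, values can overlap the other calls; inactive means signal moving opposite to the expected increase, and the rest.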 Not all results are given here. Measured potencies and affinities stand elsewhere.

Assay: GLuc-reported insulin release enhancers, glucose-stimulated beta cells – cell-based, INS-1E, Gaussia luciferase, luminescence, cherry-pick, set 2, dose response (AID 977607);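 further: 0% = median of the plate neutral control wells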
Conditions: INS-1E GLuc insulin secretion reporter, 2-3 h, active compounds read high; at 35 µM, 100% = signal doubled over neutral wells unless noted

Max activation, inactive:
Cc1cccc(NCc2ccccc2)c1 -18.2% [at 0.0016 µM, 100% = signal doubled over neutral wells]
Cc1ccc(NCc2cccc(B(O)O)c2)cc1 -34.5%
COc1ccc(/C=N/Nc2nc(-c3ccc(Cl)cc3)cc(C(F)(F)F)n2)c(OC)c1 30.4%
S=C(NCc1ccccc1)Nc1ccc2cn[nH]c2c1 -24.4% [at 0.046 µM, 100% = signal doubled over neutral wells]
COc1ccccc1C(=O)N/N=C(\C)CC(=O)Nc1ccc2c(c1)OCCO2 15.2% [at 0.005 µM, 100% = signal doubled over neutral wells]
CCOc1ncccc1C(=O)Nc1cccc(S(=O)(=O)NC2=NCCC2)c1 -12.4% [at 0.135 µM, 100% = signal doubled over neutral wells]
CCOc1ncccc1C(=O)NCc1ccc(C)cc1 -15% [at 0.046 µM, 100% = signal doubled over neutral wells]
CC(Oc1ccccc1Cl)C(=O)Nc1ccc(S(=O)(=O)Nc2nccs2)cc1 (stereo not given) -19.7% [at 0.135 µM, 100% = signal doubled over neutral wells]
CCOc1ncccc1C(=O)NNC(=O)c1ccccc1-n1cccc1 -7.28% [at 3.8 µM, 100% = signal doubled over neutral wells]
CNC(=O)c1cc(C(=O)c2ccccc2Br)c[nH]1 25.1% [at 0.135 µM, 100% = signal doubled over neutral wells]
COC(=O)CN(c1cccc(C)c1)S(=O)(=O)c1ccccc1 23.2% [at 0.42 µM, 100% = signal doubled over neutral wells]
O=C(Nc1ccc(F)cc1)N1CCCCN2[C@@H](CO)[C@@H](c3ccc(C#Cc4ccccc4)cc3)[C@@H]2C1 21.6% [at 0.0016 µM, 100% = signal doubled over neutral wells]
CCN(CC(=O)Nc1ccccc1OC)C(=O)C1CCCC1 -15.2% [at 3.8 µM, 100% = signal doubled over neutral wells]
O=C1CC(NS(=O)(=O)c2cccs2)CN1c1cccc(F)c1 (stereo not given) -15.9% [at 11 µM, 100% = signal doubled over neutral wells]
C=CCNC(=O)COc1coc(CN2CCN(C(=O)c3ccco3)CC2)cc1=O -8.4% [at 0.046 µM, 100% = signal doubled over neutral wells]
CCn1ncc2c1C(=O)NC1c3ccccc3C(=O)N21 (stereo not given) -17.7% [at 0.0016 µM, 100% = signal doubled over neutral wells]
c1ccc2nc3c(nc2c1)c1ccccc1n3CCN1CCOCC1 -14.9% [at 0.005 µM, 100% = signal doubled over neutral wells]
CC(=O)Nc1nc(C)nc(-c2ccccc2OC(C)=O)n1 -19.4% [at 0.046 µM, 100% = signal doubled over neutral wells]
O=c1c2ccccc2nc(-c2ccco2)n1/N=C/c1ccco1 -20.6% [at 0.0016 µM, 100% = signal doubled over neutral wells]
O=c1c2ccccc2nc(-c2ccco2)n1Cc1ccccc1 -18.2% [at 0.046 µM, 100% = signal doubled over neutral wells]
CSc1ncccc1C(=O)NCCc1ccccc1F 23.1% [at 3.8 µM, 100% = signal doubled over neutral wells]
COCCOc1ccc(C(F)(F)F)cc1NC(=O)c1ccccc1F -23.9% [at 3.8 µM, 100% = signal doubled over neutral wells]
O=C(NCCCNc1ccnc2cc(Cl)ccc12)c1ccccc1F -28.3%
O=S(=O)(c1cccs1)N1CN(C2CCCCC2)c2nc3ccccc3nc21 -12.2%
Cc1ccc(S(=O)(=O)N(CC(=O)Nc2ccc(C)cc2C)C(=O)N2CCN(C)CC2)cc1 42% [at 0.046 µM, 100% = signal doubled over neutral wells]
Cc1ccc(OCC(=O)NNC(=O)CCC(=O)Nc2ccc(C)cc2C)cc1 -27.6% [at 3.8 µM, 100% = signal doubled over neutral wells]
CC(=O)N1CCN(C(=O)COC(=O)c2ccc(S(C)(=O)=O)cc2)CC1 25.9%
CCSc1nnc(NC(=O)c2csc(C)c2)s1 -21.3% [at 0.0016 µM, 100% = signal doubled over neutral wells]
CCC(=O)Nc1nnc(Sc2ccc(N(C)C)cc2)s1 -22.3% [at 0.046 µM, 100% = signal doubled over neutral wells]
CCC(CC)NC(=O)CN1CCN(S(=O)(=O)c2cccs2)CC1 -15.7% [at 3.8 µM, 100% = signal doubled over neutral wells]
Cc1nnc2c(NCCC(C)C)nc3ccccc3n12 -15%
CC1(C)Cc2c(cnn2-c2ccccc2)C(NC(=O)CCN2CCCC2=O)C1 (stereo not given) -18.4%
Cc1ccc(-n2ncc3c2CC(C)(C)CC3NC(=O)CCCN2CCCC2=O)cc1 (stereo not given) -26.8% [at 0.046 µM, 100% = signal doubled over neutral wells]
CCn1nc(NC(=O)c2ccco2)c2cc3ccccc3nc21 61.7% [at 11 µM, 100% = signal doubled over neutral wells]
CCCn1nc(NC(=O)c2ccco2)c2cc3ccccc3nc21 -15.7% [at 0.0016 µM, 100% = signal doubled over neutral wells]
CCOc1ccc(CCNC(=O)CCNC(=O)c2ccco2)cc1OCC 12.9% [at 3.8 µM, 100% = signal doubled over neutral wells]
CC1(C)CC(=O)C(C=NC2CC(C)(C)NC(C)(C)C2)=C(O)C1 -17.1% [at 0.005 µM, 100% = signal doubled over neutral wells]
CCSc1nnc(-c2cccnc2)n1-c1ccc(C)c(Cl)c1 -13.6% [at 0.0016 µM, 100% = signal doubled over neutral wells]
CN(c1ccc(C(=O)N2CCN(Cc3ccccc3)CC2)cc1)S(=O)(=O)c1ccccc1 -44.5%
O=C(CN1C(=O)CCC1=O)Nc1cccc2c1C(=O)NC2=O -14.9% [at 1.2 µM, 100% = signal doubled over neutral wells]
O=C(NNC1CCN(Cc2ccccc2)CC1)c1ccccc1 -25% [at 3.8 µM, 100% = signal doubled over neutral wells]
CN(Cc1ccc(OCC(O)CN(C)Cc2ccccc2)cc1)Cc1nccn1C (stereo not given) -10.6% [at 0.0016 µM, 100% = signal doubled over neutral wells]
N=c1n(CCN2CCCCC2)c2ccccc2n1CC(O)COc1ccccc1 (stereo not given) -22.3% [at 1.2 µM, 100% = signal doubled over neutral wells]
Cc1cccc2[nH]c3c(N4CC=C(c5ccc(F)cc5)CC4)ncnc3c12 18.7% [at 1.2 µM, 100% = signal doubled over neutral wells]
FC(F)(F)c1cc(-c2ccccc2)nc(-n2cc(Cl)cn2)n1 -21.3% [at 0.015 µM, 100% = signal doubled over neutral wells]
CCN(C[C@H]1N[C@@](CC)(C(=O)OC)[C@H]2C(=O)N(C)C(=O)[C@@H]12)S(=O)(=O)c1ccc(OC)cc1 -12.8% [at 0.42 µM, 100% = signal doubled over neutral wells]
COc1ccc(C(=O)C2CCCN(Cc3cccn3-c3nccs3)C2)cc1OC (stereo not given) -15.9% [at 0.005 µM, 100% = signal doubled over neutral wells]
COc1ccc(F)cc1C(=O)C1CCCN(C(=O)c2ccc(C(C)=O)s2)C1 (stereo not given) -19.8%
CCOC(=O)c1[nH]cnc1C(=O)NC(C)C -21.9% [at 0.135 µM, 100% = signal doubled over neutral wells]
CC(C)C[C@H](NC(=O)c1nc[nH]c1C(=O)NC1CCN(C(=O)OC(C)(C)C)CC1)C(=O)OC(C)(C)C 60.6%
CN1C(=O)NC(c2ccc(O)cc2)C2=C1CN(c1ccccc1)C2=O (stereo not given) -22.4% [at 3.8 µM, 100% = signal doubled over neutral wells]
CC(C)c1c(C(=O)N/N=C/c2cccc3ccccc23)nnn1-c1nonc1N -43.8%
O=C(COc1ccccc1Cl)NNC(=O)c1ccc2nc[nH]c2c1 15.8% [at 1.2 µM, 100% = signal doubled over neutral wells]
COC(=O)C[C@@H]1OC[C@H](C(C)C)N1S(=O)(=O)c1ccc(C)cc1 -15.5%
O=C(COC(=O)c1ncc(Cl)c(Cl)c1Cl)NC1CCS(=O)(=O)C1 (stereo not given) -18.3%
